Experimental data reported in the supplement of paper PMC8728848.
Many of the other results were omitted from the sample, so the strongest signals are more common in it than they were.

Assays:
Assay in all cases: glycan array binding signal (z-score within array); higher = stronger binding
Settings in all cases: glycan notation: IUPAC condensed, linker removed
[1] = target: Gal(b1-4)GlcNAc(b1-3)Gal(b1-4)GlcNAc(b1-3)Gal(b1-4)GlcNAc(b1-3)Gal(b1-4)GlcNAc(b1-2)[Gal(b1-4)GlcNAc(b1-3)Gal(b1-4)GlcNAc(b1-3)Gal(b1-4)GlcNAc(b1-3)Gal(b1-4)GlcNAc(b1-6)]Man(a1-6)[Gal(b1-4)GlcNAc(b1-3)Gal(b1-4)GlcNAc(b1-3)Gal(b1-4)GlcNAc(b1-3)Gal(b1-4)GlcNAc(b1-2)Man(a1-3)]Man(b1-4)GlcNAc(b1-4)[Fuc(a1-6)]GlcNAc
How it was run: (§1)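 From the Consortium for Functional Glycomics database, 3228 arrays were curated, keeping only those whose protein sequence was available. Binding is given as a within-array Z-score averaged across arrays sharing a protein sequence and across linkers. Negative Z-scores can be read as non-binding.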

[2] = target: Gal(b1-4)GlcNAc(b1-6)Gal(b1-4)GlcNAc
How it was run: as §1

Gal3S(b1-3)GalNAc = target: Gal3S(b1-3)GalNAc
How it was run: as §1

Gal3S(b1-4)GlcNAc6S = target: Gal3S(b1-4)GlcNAc6S
How it was run: as §1

[3] = target: Gal3S(b1-4)[Fuc(a1-3)]GlcNAc
How it was run: as §1

[4] = target: Gal3S(b1-4)[Fuc(a1-3)]GlcNAc6S
How it was run: as §1

Gal6S(b1-4)GlcNAc6S = target: Gal6S(b1-4)GlcNAc6S
How it was run: as §1

GalNAc(b1-4)Gal(b1-4)Glc = target: GalNAc(b1-4)Gal(b1-4)Glc
How it was run: as §1

GalNAc3S(b1-4)GlcNAc = target: GalNAc3S(b1-4)GlcNAc
How it was run: as §1

GalNAc4S6S(b1-4)GlcNAc = target: GalNAc4S6S(b1-4)GlcNAc
How it was run: as §1

[5] = target: GlcNAc(a1-4)Gal(b1-4)GlcNAc(b1-3)Gal(b1-4)[Fuc(a1-3)]GlcNAc(b1-3)Gal(b1-4)[Fuc(a1-3)]GlcNAc
How it was run: as §1

[6] = target: GlcNAc(a1-6)Gal(b1-4)GlcNAc
How it was run: as §1

[7] = target: GlcNAc(b1-2)Man(a1-3)[GlcNAc(b1-4)][GlcNAc(b1-2)Man(a1-6)]Man(b1-4)GlcNAc(b1-4)[Fuc(a1-6)]GlcNAc
How it was run: as §1

[8] = target: GlcNAc(b1-3)Gal(b1-4)GlcNAc(b1-3)Gal(b1-4)GlcNAc(b1-3)Gal(b1-4)GlcNAc(b1-3)Gal(b1-4)GlcNAc(b1-2)Man(a1-3)[GlcNAc(b1-3)Gal(b1-4)GlcNAc(b1-3)Gal(b1-4)GlcNAc(b1-3)Gal(b1-4)GlcNAc(b1-3)Gal(b1-4)GlcNAc(b1-2)Man(a1-6)]Man(b1-4)GlcNAc(b1-4)[Fuc(a1-6)]GlcNAc
How it was run: as §1

[9] = target: GlcNAc(b1-3)Gal(b1-4)GlcNAc(b1-6)[Gal(b1-3)]GalNAc
How it was run: as §1

[10] = target: GlcNAc(b1-3)Gal(b1-4)GlcNAc(b1-6)[GlcNAc(b1-3)]Gal(b1-4)GlcNAc
How it was run: as §1

[11] = target: GlcNAc(b1-4)[GlcNAc(b1-6)]GalNAc
How it was run: as §1

[12] = target: Man(a1-2)Man(a1-2)Man(a1-3)Man
How it was run: as §1

Man(b1-4)GlcNAc = target: Man(b1-4)GlcNAc
How it was run: as §1

[13] = target: Neu5Ac(a2-3)Gal(b1-3)GalNAc(b1-3)Gal(a1-4)Gal(b1-4)Glc
How it was run: as §1

[14] = target: Neu5Ac(a2-3)Gal(b1-3)[Fuc(a1-4)]GlcNAc(b1-3)Gal(b1-3)[Fuc(a1-4)]GlcNAc
How it was run: as §1

[15] = target: Neu5Ac(a2-3)Gal(b1-4)GlcNAc(b1-2)[Neu5Ac(a2-3)Gal(b1-4)GlcNAc(b1-4)]Man(a1-3)[GlcNAc(b1-4)][Neu5Ac(a2-3)Gal(b1-4)GlcNAc(b1-4)Man(a1-6)]Man(b1-4)GlcNAc(b1-4)GlcNAc
How it was run: as §1

[16] = target: Neu5Ac(a2-3)[GalNAc(b1-4)]Gal(b1-4)GlcNAc
How it was run: as §1

[17] = target: Neu5Ac(a2-6)Gal(b1-4)GlcNAc(b1-3)GalNAc
How it was run: as §1

[18] = target: Neu5Ac(a2-6)GlcNAc(b1-4)GlcNAc
How it was run: as §1

[19] = target: Neu5Ac(a2-8)Neu5Ac(a2-3)Gal(b1-3)GalNAc(b1-4)[Neu5Ac(a2-3)]Gal(b1-4)Glc
How it was run: as §1

[20] = target: Neu5Gc(a2-6)Gal(b1-4)GlcNAc
How it was run: as §1

B1: Flo1 (Saccharomyces cerevisiae), P32768 (protein)
chain: SGATEACLPAGQRKSGMNINFYQYSLKDSSTYSNAAYMAYGYASKTKLGSVGGQTDISIDYNIPCVSSSGTFPCPQEDSYGNWGCKGMGACSNSQGIAYWSTDLFGFYTTPTNVTLEMTGYFLPPQTGSYTFKFATVDDSAILSVGGATAFNCCAQQQPPITSTNFTIDGIKPWGGSLPPNIEGTVYMYAGYYYPMKVVYSNAVSWGTLPISVTLPDGTTVSDDFEGYVYSFDDDLSQSNCTVPDPSNY
[1]
  glycan array binding signal (z-score): 1.44
[2]
  glycan array binding signal (z-score): -0.551
Gal3S(b1-3)GalNAc
  glycan array binding signal (z-score): -0.392
Gal3S(b1-4)GlcNAc6S
  glycan array binding signal (z-score): -0.289
[3]
  glycan array binding signal (z-score): -0.778
[4]
  glycan array binding signal (z-score): -0.547
Gal6S(b1-4)GlcNAc6S
  glycan array binding signal (z-score): -0.216
GalNAc(b1-4)Gal(b1-4)Glc
  glycan array binding signal (z-score): 3.53
GalNAc3S(b1-4)GlcNAc
  glycan array binding signal (z-score): -0.358
GalNAc4S6S(b1-4)GlcNAc
  glycan array binding signal (z-score): 3.28
[5]
  glycan array binding signal (z-score): 2.23
[6]
  glycan array binding signal (z-score): -0.009
[7]
  glycan array binding signal (z-score): 0.011
[8]
  glycan array binding signal (z-score): -0.202
[9]
  glycan array binding signal (z-score): -0.618
[10]
  glycan array binding signal (z-score): -2.82
[11]
  glycan array binding signal (z-score): -0.024
[12]
  glycan array binding signal (z-score): 0.403
Man(b1-4)GlcNAc
  glycan array binding signal (z-score): -0.306
[13]
  glycan array binding signal (z-score): -0.211
[14]
  glycan array binding signal (z-score): 0.24
[15]
  glycan array binding signal (z-score): 0.143
[16]
  glycan array binding signal (z-score): 0.215
[17]
  glycan array binding signal (z-score): 0.748
[18]
  glycan array binding signal (z-score): -0.394
[19]
  glycan array binding signal (z-score): 1.62
[20]
  glycan array binding signal (z-score): -0.199
